# Rows were chosen to be rich in hits. Some 8.3% of all compounds tested hit in one or more screens of this group.
# MCF10A rerep: induces DNA re-replication in MCF 10a normal breast cells; AID 624296; Potency, µM (top dose mostly 46.1 µM), without a hit: at the top dose activity, positive = re-replication, most hits filed as activators; MCF 10A DNA re-replication, Hoechst nuclear intensity, 48 h; 350,000 compounds, 2.9% hits; also: potency is read from the fitted curve at half-maximal effect; % of control where 0% means no effect; nearly all actives have a fitted effect of over 50% in size
# RORgamma inh: inhibitors of mouse ROR gamma transcriptional activity | P51450 | Drosophila S2 Gal4-RORgamma UAS-luciferase reporter, 20 h | Potency, µM (top dose mostly 53.6 µM), inactives show at the highest dose activity change, negative = inhibition, hits mostly inhibitors | 310,000 compounds, 5.4% hits | AID 2551; also: potency is read from the fitted curve at half-maximal effect; % is scaled to controls: 0 for no effect and ±100 for the full control effect; nearly all actives have a fitted effect of over 60% in size
# Target sequence (P51450 whole entry, looked up, the tested form may be a part): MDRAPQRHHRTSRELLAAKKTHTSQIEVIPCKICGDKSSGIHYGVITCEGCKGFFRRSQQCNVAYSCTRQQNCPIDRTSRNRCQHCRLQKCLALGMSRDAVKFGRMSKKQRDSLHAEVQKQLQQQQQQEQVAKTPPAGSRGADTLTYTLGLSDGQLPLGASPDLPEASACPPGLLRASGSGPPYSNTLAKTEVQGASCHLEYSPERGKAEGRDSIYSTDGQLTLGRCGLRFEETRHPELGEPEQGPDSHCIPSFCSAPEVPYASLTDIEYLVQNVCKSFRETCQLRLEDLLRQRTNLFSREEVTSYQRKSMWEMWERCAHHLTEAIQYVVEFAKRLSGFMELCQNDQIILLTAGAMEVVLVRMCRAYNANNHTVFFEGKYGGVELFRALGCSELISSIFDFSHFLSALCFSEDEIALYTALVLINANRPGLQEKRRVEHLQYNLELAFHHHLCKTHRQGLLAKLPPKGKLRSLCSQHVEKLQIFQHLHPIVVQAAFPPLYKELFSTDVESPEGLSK
#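 Read-out: Photinus luciferase luminescence; inhibitors lower reporter signal. Insect Schneider cells with Gal4-ROR gamma fusion under metallothionein promoter, UAS reporter; 700 uM final copper sulfate induction, 20 hr, ambient temperature.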
# SW480 rerep: inducers of DNA re-replication in SW480 colon cancer cells; SW480 DNA re-replication, Hoechst DNA content imaging, 48 h; Potency, µM (titrated, usually from 46.1 µM), for inactives: at the highest dose re-replication activation, hits mostly activators; 340,000 compounds, 1.8% hits; AID 624297; also: potency is read from the fitted curve at half-maximal effect; % of control where 0% means no effect; nearly all actives have a fitted effect of over 55% in size
#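 DNA re-replication was detected as more nuclei of elevated Hoechst intensity after 48 hr exposure to compound (23 nL pinned per well of 250 cells).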
# Giardia kill: Giardia lamblia killing; activity change, % at 7.66 µM, hits read low; 340,000 compounds, 0.15% hits; Giardia lamblia trophozoite viability; AID 540267; in the data active = activity change below about -80%; inconclusive = between about -30% and that limit;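 also: parasites exposed to compound for two days anaerobically before the ATP read; % is scaled to controls: 0 for no effect and ±100 for the full control effect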
#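 Compounds were tested on trophozoites seeded at 100 cells/well and held 48 hrs at 37 deg C anaerobically. An ATP-based luminescent kit measured the remaining live cells.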
# VP16 counter: inhibits Gal4-VP16 luciferase reporter, ROR gamma counter-screen. Drosophila S2 Gal4-VP16 UAS-luciferase, luminescence, 20 h. Potency, µM (top dose mostly 53.6 µM), for the others: at the highest dose activity, negative = inhibition, usual class: inhibitors. 310,000 compounds, 3.5% hits. AID 2546;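 also: Gal4-VP16 expression switched on by copper sulfate through the metallothionein promoter; potency is read from the fitted curve at half-maximal effect; % is scaled to controls: 0 for no effect and ±100 for the full control effect; nearly all actives have a fitted effect of over 50% in size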
# BCR signal inh: blocks chronic active B-cell receptor signaling; Potency, µM (top dose mostly 46.1 µM), without a hit: at the highest dose activity change, negative = inhibition, usual class: inhibitors; AID 493014; ABC-DLBCL IkBa-CBG/CBR reporter, luminescence ratio, 4 h; 340,000 compounds, 0.05% hits; active = well fitted inhibition curve with a large enough effect in the signal ratio, with a control signal flat, not every such curve was filed as active; inconclusive = small, poorly fitted or top-dose-only effect, or effect the other way, or a change in a side signal; the % refers to the signal ratio;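 also: potency is read from the fitted curve at half-maximal effect; plate controls were basal doxycycline-induced cells for no effect and cells given 10 µM MG132 for full effect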
#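 Doxycycline induced both beetle luciferases in TMD8 lymphoma cells; IKK-driven degradation limits the IkappaBalpha-fused green signal, while red luminescence normalises for cell number and nonspecific effects. Compounds tested up to 46 uM, 4 hrs.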
# An asterisk follows results filed as active; u = inconclusive; x = not tested or not shown; ! = not active in a repeat; [ ] = dose if it differs, or a comment. Unless noted, calls follow the shape of the dose curve; as a rule, active = well fitted curve in the direction sought with a large enough effect; inconclusive = small, poorly fitted or top-dose-only effect, or another doubt; inactive = no such curve, though single readings can be large; an effect the other way counts as inactive or inconclusive.
SMILES,MCF10A rerep,RORgamma inh,SW480 rerep,Giardia kill,VP16 counter,BCR signal inh
COc1cccc(NC(=O)[C@H](CC(C)C)NC(=O)N2CCn3c2nc2ccccc23)c1,8.3%,18.5%,-14.8%,-29.6,-8.5%,u
CC(C)C[C@H](NC(=O)c1nc[nH]c1C(=O)N1CCC(C)CC1)C(=O)OCc1ccccc1,-1.5%,u,0.1%,17.9,u,-14.9%
CN1/C(=C\C(=S)NC(=O)c2ccccc2Cl)C(C)(C)c2ccccc21,u,7.94µM*,-1.9%,-1.3,20µM*,-13.7%
O=c1oc2ccccc2c(Nc2cccc3cccnc23)c1[N+](=O)[O-],3.7%,11.2µM*,2.0%,-1.3,-20.2%[10 µM],-10.5%
N=c1c(C(=O)NCCN2CCOCC2)cc2c(=O)n3ccccc3nc2n1CCCN1CCOCC1,0.184µM*,0.9%,0.651µM*,29.2,5.0%,-7.6%
O=C1NC(=S)S/C1=C\c1cccc([N+](=O)[O-])c1,18.4µM*,x,u,-10.2,x,x
O=C(/C=C/c1ccc(O)c(O)c1)c1ccc(O)cc1O,x,-43.4%,x,x,-0.4%,x
COC(=O)[C@H](COC(C)(C)C)NC(=O)O[C@@H]1Cc2cc(OC)ccc2O[C@H]1c1cccc(OC)c1,x,10.2%,x,x,-3.1%,x
Cc1nnc(-c2cnn(C)c2N)n1Cc1ccc2c(c1)OCO2,-3.9%,29.7%,-4.7%,-1.0,3.5%,-1.5%
C=CCNC(=O)/C(C#N)=C/c1ccccc1OCc1ccc(C(=O)OC)cc1,4.61µM*,u,24.3%,-8.9,-8.6%,u
CCOC(=O)C1=C(C)N=c2s/c(=C\c3ccc(OCC(=O)O)cc3)c(=O)n2C1c1ccc(OC(C)C)cc1 (centres undefined),14.6µM*,9.6%,-40.1%,0.9,-8.7%,-4.1%
C/C(=N\NC(=O)c1ccc(Cl)cc1)c1ccccn1,3.66µM*,0.0282µM*,u,-18.6,u,u
CCOC(=O)c1ccc(NC(=S)NCCc2ccccc2F)cc1,17.1%,3.55µM*,2.4%,-13.5,u,u
O=C(NCC1CCCO1)Nc1ccc(Cl)cc1 (centres undefined),-3.8%,5.6%,-2.3%[9.22 µM],7.3,-2.2%,x
CCN1C/C(=C/c2cccc([N+](=O)[O-])c2)C(=O)/C(=C/c2cccc([N+](=O)[O-])c2)C1,0.82µM*,3.98µM*,3.66µM*,-20.4,3.55µM*,u
CCOc1cccc2sc(N(CCN(C)C)C(=O)/C=C/c3cccs3)nc12,8.2µM*,-35.2%,u,-16.6,-27.1%,u
CCOc1cc(C)c(C(C)C)cc1S(=O)(=O)n1cnc(C)c1,9.2µM*,17.2%,u,-11.1,-1.9%,u
CCN(CC)S(=O)(=O)c1ccc(N/N=C/c2cc(OC)c(OC)cc2OC)nc1,u,3.7%,u,-3.8,-7.2%,u
Cc1cc(NC(=O)CSc2nc(C3CCCCC3)nc3ccccc23)no1,5.9%,9.0%,13.3%,-16.2,17.6%[0.365 µM],-9.0%
O=S(c1ccccc1O)S(=O)c1ccccc1O (centres undefined),u,x,u,-3.6,x,x
CCCCN(C(=O)CCSc1ccc(F)cc1)c1c(N)n(Cc2ccccc2)c(=O)[nH]c1=O,-0.2%,x,4.3%,5.8,x,-6.9%
COc1ccccc1CN1C(=O)[C@H]2Cc3c([nH]c4ccccc34)C(C)(C)N2C1=O,u,x,-15.9%,u,x,x
COc1ccc(C(NC(=O)c2cc(OC)ccc2OC)c2ccccc2)cc1 (centres undefined),u,u,u,-12.5,-7.7%,u
Cc1ccc(S(=O)(=O)N(C)CCCN(C)c2nc(-c3cccs3)nc3ccccc23)cc1,x,x,x,-25.3,x,x
O=C(Nc1cccc(C(F)(F)F)c1)Oc1ccc(Cl)c2cccnc12,-1.0%,0.501µM*,u,-3.2,1µM*,u
SMILES,MCF10A rerep,RORgamma inh,SW480 rerep,Giardia kill,VP16 counter,BCR signal inh
COc1ccccc1NC(=O)C(=O)N1N=C(C(C)C)CC1(O)C(F)(F)F (centres undefined),8.2µM*,10µM*,2.3%,-5.2,u,u
Cc1ccc(-c2n[nH]c(=S)n2C)cc1Cl,-1.8%,0.562µM*,-2.4%,5.4,3.55µM*,-6.7%
O=C(CCCN1C(=O)/C(=C/c2ccccc2)SC1=S)Nc1ccc(C(=O)O)c(O)c1,-7.6%,u,-2.4%,-4.0,-29.2%,u
O=[N+]([O-])c1ccccc1S(=O)(=O)Oc1ccc(/C=N/n2cnnc2)cc1,14.6%,15.4%,0.2%,-80.8*,-1.1%,-17.3%
Cc1ncc([N+](=O)[O-])n1CCOC(=O)NC(NCc1ccccc1)C(Cl)(Cl)Cl (centres undefined),4.7%,16.0%,3.1%,u,-6.4%,u
Cc1ccc(C)c(-c2nnc(NC(=O)c3ccc([N+](=O)[O-])o3)o2)c1,u,x,u,-84.5*,x,u
Cc1c(C(=O)OCCOC(C)C)[nH]c2c1C(=O)CC(c1ccco1)C2 (centres undefined),u,u,1.46µM*,-7.7,-2.7%,u
O=C1Nc2ccc(Br)cc2C1(O)c1ccccc1 (centres undefined),-12.6%,8.2%,9.5%,-18.2,3.6%,-3.1%
O=C(O)c1ccc(N=Cc2c(O)ccc3oc4c(c23)CCCC4)cc1,-3.3%,-41.4%,7.9%,-2.9,-2.9%,u
CC(CNC(=O)COC(=O)c1ccco1)c1ccccc1 (centres undefined),-2.2%,x,-16.8%,5.5,x,8.0%
Cc1ccc(C(=O)Nc2nnc(C)s2)o1,-1.3%,32.0%,1.4%,-7.3,15.2%,u
COc1ccc(Cn2c(O)c(C=Nc3ccc(O)cc3)c3ccccc3c2=O)cc1,6.51µM*,1.0%,u,-19.7,-28.0%,u
N#CC(=C(O)COC(=O)CCCNC(=O)c1ccc(Cl)cc1)c1nc2ccccc2[nH]1,u,x,u,-8.7,x,x
Oc1ccc(-c2nnc(-c3ccc(O)cc3)nn2)cc1,25.6%,11.2µM*,2.7%,-16.3,u,u
Cc1ccc(C)c(NC(=O)CSc2nnc(NC(=O)C3CC3)s2)c1,0.0%,24.5%,-11.6%,-14.5,-5.1%,u
Nc1c(S(=O)(=O)c2ccccc2)c2nc3ccccc3nc2n1Cc1ccco1,u,u,u,-2.3,u,u
CCn1c(-c2ccc(OC)c(OC)c2)n[nH]c1=S,-7.8%,11.2µM*,-3.4%,0.3,-26.4%,-5.4%
COc1cn(CC(=O)Nc2ccc(C)cc2)c(CN2CCCCC2)cc1=O,x,x,x,x,x,4.7%
Cc1ccc(-n2c(C)csc2=N)cc1,-18.8%,u,u,1.3,-15.1%,u

# Screening results as filed in PubChem.
